IL-1B inflam inh: qHTS for Inhibitors of Inflammasome Signaling: IL-1-beta AlphaLISA Primary Screen. THP-1 LPS/ATP IL-1B secretion, AlphaLISA, 16 h; hits give low values. activity change, % at 57.5 µM. 360,000 compounds, 4.7% hits; in the data active = activity change below about -50%; inconclusive = mostly about -30% to -49%
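Secreted IL-1B measured by AlphaLISA bead assay after 16 h compound exposure of THP-1 cells; compounds (final up to 57.5 uM) added 1 h before LPS (250 ng/mL) and ATP (1.25 mM) stimulation; lower signal means less secretion.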
DT40 TDP1 no CPT: qHTS for Inhibitors of human tyrosyl-DNA phosphodiesterase 1 (TDP1): qHTS in cells in absence of CPT; DT40 Tdp1-/- hTDP1 cells, no CPT, ATP luminescence, 48 h; Potency, µM (top dose mostly 46.2 µM), without a hit: at the top dose activity change, negative = growth inhibition, actives largely listed as inhibitors; 420,000 compounds, 15% hits; AID 686978, 2013; also: potency is read from the fitted curve at half-maximal effect; nearly all actives have a fitted effect of over 55% in size
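Seeded 400 DT40-hTDP1 cells/well (vehicle DMSO, no 20 nM CPT); pinned compounds; ≥48 hr at 37 °C; CellTiter-Glo luminescence as viability measure.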
HT1080NT lethal: qHTS for induction of synthetic lethality in tumor cells producing 2HG: qHTS for the HT-1080-NT fibrosarcoma cell line; HT-1080-NT fibrosarcoma viability, CellTiter-Glo ATP luminescence, 48 h; Potency, µM (series often up to 46.1 µM), without a hit: top-dose activity, negative = less viability, usual class: cytotoxic; 360,000 compounds, 1.6% hits;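 also: NT is the 2HG producing partner of a matched IDH1 knockdown line; potency is read from the fitted curve at half-maximal effect; 0% = DMSO-treated cells and -100% = media-only wells without cells; nearly all actives have a fitted effect of over 55% in size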
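Read-out is CellTiter-Glo luminescence after 10 minutes at room temperature, following 48 hours' compound treatment of HT-1080-NT cells (750 cells/well, RPMI, 5% FBS, 37 degrees C).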
HT1080 IDH1KD tx: qHTS for induction of synthetic lethality in tumor cells producing 2HG: qHTS for the HT-1080-IDH1KD cell line. HT-1080 IDH1 knockdown viability, ATP luminescence, 48 h. Potency, µM (titrated, usually from 46.1 µM), without a hit: at the top dose activity, negative = toxicity, most hits filed as cytotoxic. 360,000 compounds, 2% hits;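 also: potency is read from the fitted curve at half-maximal effect; 0% = DMSO wells and -100% = cell-free medium wells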
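Using the IDH1-knockdown HT-1080 line run in the same batch and compound series as the NT line, viability after 48 h at 37 °C was determined by CellTiter-Glo luminescence and expressed as % activity.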
DT40 TDP1 CPT: qHTS for Inhibitors of human tyrosyl-DNA phosphodiesterase 1 (TDP1): qHTS in cells in presence of CPT. Potency, µM (top dose mostly 46.2 µM), without a hit: top-dose activity change, negative = growth inhibition, usual class: inhibitors. chicken DT40 Tdp1-/-;hTDP1 cells + 20 nM CPT, ATP luminescence, 48 h. AID 686979, 2013. 420,000 compounds, 12% hits; also: potency is read from the fitted curve at half-maximal effect; nearly all actives have a fitted effect of over 55% in size
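Chicken DT40 Tdp1-/- cells stably complemented with human TDP1 were seeded at 400 cells/well in medium containing 20 nM camptothecin, exposed to pin-transferred compounds, and grown at 37 °C for at least 48 hr. Viability was read as ATP luminescence.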
* = called active by the depositor. Most compounds without a hit are left out; they make up all but 19% or so of the library. Unless noted, calls follow the shape of the dose curve; as a rule, active = well fitted curve in the direction sought with a large enough effect; inconclusive = small, poorly fitted or top-dose-only effect, or another doubt; inactive = no such curve, though single readings can be large; an effect the other way counts as inactive or inconclusive. Unless noted, % is scaled to controls: 0 for no effect and ±100 for the full control effect.

How did COC(=O)C(Cc1ccccc1)NC(=S)NC(=O)c1ccccc1 (configuration not stated) do in these assays?
IL-1B inflam inh: 9; DT40 TDP1 no CPT: 18µM*; HT1080NT lethal: -14%; HT1080 IDH1KD tx: -2%; DT40 TDP1 CPT: inconclusive

What do the screens show for `COC(=O)c1ccc(NC(=O)C23CCC(C)(C(=O)O2)C3(C)C)cc1` (configuration not stated)?
IL-1B inflam inh: 0; DT40 TDP1 no CPT: -19%; HT1080NT lethal: 21%; HT1080 IDH1KD tx: 9%; DT40 TDP1 CPT: 1%

Results for Cc1ccc(-c2nc(SCCOc3ccccc3C)n3[nH]c(=O)cc3n2)cc1 ?
DT40 TDP1 no CPT: 26µM*; DT40 TDP1 CPT: 23µM*

What do the screens show for `Cc1nc(NC2=NCN(CCCN3CCOCC3)CN2)nc2c(C)cccc12`?
IL-1B inflam inh: -61*; DT40 TDP1 no CPT: 16µM*; HT1080NT lethal: -5%; HT1080 IDH1KD tx: -13%; DT40 TDP1 CPT: inconclusive

How did Cc1cc(C(=O)NP(=O)(N2CCOCC2)N2CCOCC2)c(C)n1-c1ccc(Br)cc1 do in these assays?
IL-1B inflam inh: 5; DT40 TDP1 no CPT: -26%; HT1080NT lethal: 0%; HT1080 IDH1KD tx: 3%; DT40 TDP1 CPT: -18%

How did CCC/C=C/c1ccc(CN2C(C)C(=O)N(Cc3cn(CCC4OCCCO4)nn3)CCS2(=O)=O)cc1 (configuration not stated) do in these assays?
IL-1B inflam inh: -24; DT40 TDP1 no CPT: 13µM*; HT1080NT lethal: -19%; HT1080 IDH1KD tx: -15%; DT40 TDP1 CPT: inconclusive

Results for O=C(Nc1ccccc1C(=O)OCc1cc(=O)n2nc(C3CC3)sc2n1)c1ccc(Cl)cc1 ?
DT40 TDP1 no CPT: -21%; DT40 TDP1 CPT: -27%

Results for C=C(C)CNC(=S)NNC(=O)CCn1c2ccc(Cl)cc2c2cc(Cl)ccc21 ?
IL-1B inflam inh: -100*; DT40 TDP1 no CPT: inconclusive; HT1080NT lethal: inconclusive; HT1080 IDH1KD tx: inconclusive; DT40 TDP1 CPT: inconclusive

Results for C=C(C)C1Cc2c(C)nn(-c3nc(C)cc(C)n3)c2C1 (configuration not stated) ?
IL-1B inflam inh: -11; DT40 TDP1 no CPT: 4.6µM*; HT1080NT lethal: -10%; HT1080 IDH1KD tx: -27%; DT40 TDP1 CPT: 2.3µM*

How did COc1ccc(NC2c3ccccc3C(=O)N2c2ccccn2)cc1Cl (configuration not stated) do in these assays?
IL-1B inflam inh: inconclusive; DT40 TDP1 no CPT: inconclusive; HT1080NT lethal: -1%; HT1080 IDH1KD tx: 3%; DT40 TDP1 CPT: -19%

Results for CNC(=S)N/N=C(\C)c1cccc([N+](=O)[O-])c1 ?
IL-1B inflam inh: -16; DT40 TDP1 no CPT: 2.9µM*; HT1080NT lethal: -1%; HT1080 IDH1KD tx: 25%; DT40 TDP1 CPT: 1.3µM*

How did CCc1nc2ccc(C(=O)N(CC)CCN(C)C)cn2c1N(C)Cc1ccc(OC)cc1 do in these assays?
IL-1B inflam inh: -24; DT40 TDP1 no CPT: -18%; HT1080NT lethal: -4%; HT1080 IDH1KD tx: -2%; DT40 TDP1 CPT: -17%

What do the screens show for `COc1ccc(-c2c(C#Cc3ccsc3)c3ccccc3n2C)cc1`?
IL-1B inflam inh: 21; DT40 TDP1 no CPT: 23µM*; HT1080NT lethal: -12%; HT1080 IDH1KD tx: -1%; DT40 TDP1 CPT: 21µM*

What do the screens show for `O=C(Nc1cc(F)ccc1F)N1CCN(c2ccnc3cc(Cl)ccc23)CC1`?
IL-1B inflam inh: inconclusive; DT40 TDP1 no CPT: 5.2µM*; HT1080NT lethal: -8%; HT1080 IDH1KD tx: -3%; DT40 TDP1 CPT: 4.1µM*

What do the screens show for `CCC(CC)C(=O)Nc1c(C(=O)N2CCN(c3ccccc3F)CC2)oc2ccccc12`?
DT40 TDP1 no CPT: 10µM*; DT40 TDP1 CPT: 15µM*

Results for O=C(COC(=O)c1cnccn1)NCc1ccc2c(c1)OCO2 ?
IL-1B inflam inh: -1; DT40 TDP1 no CPT: -3%; HT1080NT lethal: 22%; HT1080 IDH1KD tx: inconclusive; DT40 TDP1 CPT: -1%

Results for Cc1cc(SCC(=O)c2ccccc2)n2ncc(-c3ccccc3)c2n1 ?
IL-1B inflam inh: -6; DT40 TDP1 no CPT: 7.3µM*; HT1080NT lethal: 21%; HT1080 IDH1KD tx: 0%; DT40 TDP1 CPT: inconclusive

Results for Cc1ccc(S(=O)(=O)N2CCN(CC3CC4C=CC3C4)CC2)cc1 (configuration not stated) ?
IL-1B inflam inh: 21; DT40 TDP1 no CPT: -16%; HT1080NT lethal: -1%; HT1080 IDH1KD tx: 4%; DT40 TDP1 CPT: -2%

What do the screens show for `COc1ccc2c(=O)c3c(=O)n(-c4ccccc4)c(-c4ccc(C)cc4)nc3oc2c1`?
IL-1B inflam inh: 60; DT40 TDP1 no CPT: 18µM*; HT1080NT lethal: 2%; HT1080 IDH1KD tx: 16%; DT40 TDP1 CPT: -24%

What do the screens show for `COc1ccc2c(=O)c(-c3nc(C)cs3)coc2c1`?
IL-1B inflam inh: 0; DT40 TDP1 no CPT: -23%; HT1080NT lethal: -11%; HT1080 IDH1KD tx: -16%; DT40 TDP1 CPT: -21%

How did COc1ccc(NC(=O)c2cc(-c3cc(F)ccc3OCC3CCCO3)n[nH]2)c(C)c1 (configuration not stated) do in these assays?
IL-1B inflam inh: -66*; DT40 TDP1 no CPT: inconclusive; HT1080NT lethal: -3%; HT1080 IDH1KD tx: 3%; DT40 TDP1 CPT: inconclusive

What do the screens show for `COc1ccc(-c2cc(C(F)(F)F)nc(N3CCN(C)CC3)n2)cc1OC`?
IL-1B inflam inh: 0; DT40 TDP1 no CPT: 21µM*; HT1080NT lethal: inconclusive; HT1080 IDH1KD tx: inconclusive; DT40 TDP1 CPT: inconclusive

What do the screens show for `CC(=O)Nc1ccc(NC(=O)c2ccc3c(c2)NC(=O)c2ccccc2S3)cc1`?
DT40 TDP1 no CPT: 5%; DT40 TDP1 CPT: -15%

What do the screens show for `Cc1ccc(N2C(=O)C3CCC(C)(C2=O)C3(C)C)cc1C` (configuration not stated)?
IL-1B inflam inh: -6; DT40 TDP1 no CPT: -3%; HT1080NT lethal: 1%; HT1080 IDH1KD tx: 0%; DT40 TDP1 CPT: 3%

Results for NC(=O)c1c(NC(=O)Cc2ccccc2)sc2c1CCN(Cc1ccccc1)C2 ?
IL-1B inflam inh: -24; DT40 TDP1 no CPT: 13µM*; HT1080NT lethal: -5%; HT1080 IDH1KD tx: -9%; DT40 TDP1 CPT: 12µM*

How did CC(C)(C)c1ccccc1NC(=S)NC1CCCC1 do in these assays?
IL-1B inflam inh: 11; DT40 TDP1 no CPT: inconclusive; HT1080NT lethal: -1%; HT1080 IDH1KD tx: -1%; DT40 TDP1 CPT: inconclusive

What do the screens show for `COc1cccc(NC(=O)Nc2nnc(Cc3ccccc3F)s2)c1`?
IL-1B inflam inh: 17; DT40 TDP1 no CPT: 23µM*; HT1080NT lethal: -29%; HT1080 IDH1KD tx: inconclusive; DT40 TDP1 CPT: inconclusive

High-throughput results as filed in PubChem BioAssay.
